Assay results published in PubChem BioAssay (Tox21).
“And” between values parts separate entries of the source, which are not always exact repeats. Identical values can stand only once. Results filed as inconclusive are left out. A call without a number means that no potency is given here. The source made the active and inactive calls. The call rests on the fitted dose curve; in most records, active means well fitted curve in the direction sought with a large enough effect in the repeat runs; inconclusive means weak or mixed curves; inactive means no such curve, though single readings can be large; an effect the other way counts as inactive or inconclusive.

test: Caspase-3/7 induction in HepG2 cells by small molecules, qHTS assay (AID 1346978); conditions: HepG2 caspase-3/7 activation, Caspase-Glo luminescence, 17 h; series mostly up to 92.4 µM; further: nearly all actives have a fitted effect of over 15% in size
Procedure, shortened: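 Wild-type HepG2 cells, 2,000/well, settled 5 hr at 37 C and 5% CO2, then compound-treated for 17 hr; caspase-3/7 activity read by luminescent Caspase-Glo 3/7 after 30 min at room temperature.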
Potency means the concentration at half of the fitted maximal effect.

Row | Structure (SMILES) | Potency
1 | CCCCCCCCS(=O)C(C)Cc1ccc2c(c1)OCO2 (configuration not stated) | inactive
2 | CCOc1ccc2nc3cc(N)ccc3c(N)c2c1 | inactive
3 | OCCN(CCO)c1nc(N2CCCCC2)c2nc(N(CCO)CCO)nc(N3CCCCC3)c2n1 | inactive
4 | CC[C@@]1(O)C(=O)OCc2c1cc1n(c2=O)Cc2cc3c(CN(C)C)c(O)ccc3nc2-1 | 4.22 µM (active)
5 | Cc1cccc(CN2CCN(C(c3ccccc3)c3ccc(Cl)cc3)CC2)c1 (configuration not stated) | inactive
6 | CCCC(=O)OC[C@@H](OC(=O)CCC)[C@@H](OC(=O)CCC)[C@H](Cn1c2nc(=O)[nH]c(=O)c-2nc2cc(C)c(C)cc21)OC(=O)CCC | inactive
7 | CCN(CC)CCCC(C)Nc1c2ccc(Cl)cc2nc2ccc(OC)cc12 (configuration not stated) | 29.8 µM (active)
8 | Nc1c2ccccc2nc2ccccc12 | 21.4 µM (active) and 11.9 µM (active)
9 | N/C(=N\N=C\c1ccc(Cl)cc1)N/N=C/c1ccc(Cl)cc1 | inactive
10 | Cc1cc(=O)oc2cc(N(C)C)ccc12 | inactive

test: Caspase-3/7 induction in CHO-K1 cells by small molecules, qHTS cell viability counter screen (AID 1346979); conditions: CellTiter-Fluor fluorescence, 17 h; series mostly up to 92.4 µM; further: nearly all actives have a fitted effect of over 35% in size
Procedure, shortened: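 Multiplexed with Caspase-Glo 3/7 in CHO-K1 cells, this counter screen added CellTiter-Fluor after 16hr of compound exposure and recorded fluorescence 1hr later.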

Row | Structure (SMILES) | Potency
11 | CCOc1nc2cccc(C(=O)OC(C)OC(=O)OC3CCCCC3)c2n1Cc1ccc(-c2ccccc2-c2nn[nH]n2)cc1 (configuration not stated) | 34.3 µM (active)
12 | C/C=C1/C(=O)C[C@H]2[C@@H]3CCC4=CC(=O)CC[C@]4(C)[C@H]3CC[C@]12C | 60.9 µM (active)
13 | CCC(C)Nc1ccc(NC(C)CC)cc1 (configuration not stated) | 17.6 µM (active)
14 | CC[C@@]1(O)C(=O)OCc2c1cc1n(c2=O)Cc2c-1nc1ccccc1c2/C=N/OC(C)(C)C | 0.75 µM (active)
15 | O=C(Nc1ccc(Oc2ccc(Cl)cc2)c(Cl)c1)c1cc(I)cc(I)c1O | inactive
16 | CCCCN1C(=O)[C@@H]([C@H](O)C2CCCCC2)NC(=O)C12CCN(Cc1ccc(Oc3ccc(C(=O)O)cc3)cc1)CC2 | 61.1 µM (active)
17 | CCc1cc(SCc2sc(-c3ccc(C(F)(F)F)cc3)nc2CN2CCN(c3ccc(OC)cc3)CC2)ccc1OCC(=O)O | 24.3 µM (active)
18 | CCCCCCCC[P+](CCCCCCCC)(CCCCCCCC)CCCCCCCC | 5.42 µM (active)
19 | CC(=O)N1CCN(c2ccc(OC[C@H]3CO[C@](Cn4ccnc4)(c4ccc(Cl)cc4Cl)O3)cc2)CC1 | 27.3 µM (active)
20 | Nc1nc2ccccc2n1Cc1ccc(F)cc1 | 23.7 µM (active)
21 | CCCC1O[C@@H]2C[C@H]3[C@@H]4CCC5=CC(=O)C=C[C@]5(C)[C@H]4[C@@H](O)C[C@]3(C)[C@]2(C(=O)CO)O1 (some centres not stated) | 61.2 µM (active) and 61.1 µM (active)
22 | CC(C)n1nc(-c2cc3cc(O)ccc3[nH]2)c2c(N)ncnc21 | 1.06 µM (active)
23 | CSc1ccc2c(c1)C(N1CCN(C)CC1)Cc1ccccc1S2 (configuration not stated) | 29.8 µM (active)
24 | Cc1cc(O)c(C(C)(C)C)cc1C(C)(C)C | 61.1 µM (active)
25 | Oc1ccc(N=Nc2ccccc2)cc1 | 61.9 µM (active)
26 | CCCCCCCCCOC(=O)c1ccc(O)cc1 | 53.7 µM (active)
27 | C[C@@H]1C[C@H]2[C@@H]3CCC4=CC(=O)C=C[C@]4(C)[C@@]3(Cl)[C@@H](O)C[C@]2(C)[C@@]1(OC(=O)c1ccco1)C(=O)CCl | 23.7 µM (active)
28 | Nc1ccc(N)c2ccccc12 | 30.6 µM (active)
29 | Cc1[nH]cnc1C[C@H]1CCc2c(C)c3ccccc3n2C1=O | 47.4 µM (active)
30 | C[C@H](CCC(=O)O)[C@H]1CC[C@H]2[C@@H]3CC[C@@H]4C[C@H](O)CC[C@]4(C)[C@H]3CC[C@]12C | 48.4 µM (active)
31 | CCc1cc(Cc2cc(CC)cc(C(C)(C)C)c2O)c(O)c(C(C)(C)C)c1 | 38.6 µM (active)

test: Caspase-3/7 induction in CHO-K1 cells by small molecules, qHTS assay (AID 1346980); conditions: CHO-K1 caspase-3/7 induction, Caspase-Glo luminescence, 17 h; series mostly up to 92.4 µM; further: nearly all actives have a fitted effect of over 15% in size
Procedure, shortened: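 Wild-type CHO-K1 cells exposed to compounds for 17hr at 37 C, 5% CO2. Caspase-3/7 activity then measured by Caspase-Glo 3/7 luminescence after 30min at room temperature.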

Row | Structure (SMILES) | Potency
32 | CCCCCCCCS(=O)C(C)Cc1ccc2c(c1)OCO2 (configuration not stated) | inactive
33 | CCOc1nc2cccc(C(=O)OC(C)OC(=O)OC3CCCCC3)c2n1Cc1ccc(-c2ccccc2-c2nn[nH]n2)cc1 (configuration not stated) | 43.2 µM (active)
34 | CCOc1ccc2nc3cc(N)ccc3c(N)c2c1 | inactive
35 | OCCN(CCO)c1nc(N2CCCCC2)c2nc(N(CCO)CCO)nc(N3CCCCC3)c2n1 | inactive
36 | C/C=C1/C(=O)C[C@H]2[C@@H]3CCC4=CC(=O)CC[C@]4(C)[C@H]3CC[C@]12C | inactive
37 | CCC(C)Nc1ccc(NC(C)CC)cc1 (configuration not stated) | inactive
38 | CC[C@@]1(O)C(=O)OCc2c1cc1n(c2=O)Cc2c-1nc1ccccc1c2/C=N/OC(C)(C)C | 11.9 µM (active)
39 | O=C(Nc1ccc(Oc2ccc(Cl)cc2)c(Cl)c1)c1cc(I)cc(I)c1O | inactive
40 | CCC(CN)=C(c1ccccc1)c1ccccc1 | inactive
41 | CCCCN1C(=O)[C@@H]([C@H](O)C2CCCCC2)NC(=O)C12CCN(Cc1ccc(Oc3ccc(C(=O)O)cc3)cc1)CC2 | inactive
42 | Cc1cccc(CN2CCN(C(c3ccccc3)c3ccc(Cl)cc3)CC2)c1 (configuration not stated) | inactive
43 | CCCCCCCC[P+](CCCCCCCC)(CCCCCCCC)CCCCCCCC | inactive
44 | Nc1ccc2c3c(cccc13)-c1ccccc1-2 | inactive
45 | CC(=O)N1CCN(c2ccc(OC[C@H]3CO[C@](Cn4ccnc4)(c4ccc(Cl)cc4Cl)O3)cc2)CC1 | inactive
46 | CCCC1O[C@@H]2C[C@H]3[C@@H]4CCC5=CC(=O)C=C[C@]5(C)[C@H]4[C@@H](O)C[C@]3(C)[C@]2(C(=O)CO)O1 (some centres not stated) | inactive
47 | CCCC(=O)OC[C@@H](OC(=O)CCC)[C@@H](OC(=O)CCC)[C@H](Cn1c2nc(=O)[nH]c(=O)c-2nc2cc(C)c(C)cc21)OC(=O)CCC | inactive
48 | CSc1ccc2c(c1)C(N1CCN(C)CC1)Cc1ccccc1S2 (configuration not stated) | inactive
49 | Oc1ccc(N=Nc2ccccc2)cc1 | inactive
50 | CCCCCCCCCOC(=O)c1ccc(O)cc1 | inactive
51 | Nc1c2ccccc2nc2ccccc12 | 12 µM (active)
52 | Nc1ccc(N)c2ccccc12 | inactive
53 | Cc1[nH]cnc1C[C@H]1CCc2c(C)c3ccccc3n2C1=O | inactive
54 | N/C(=N\N=C\c1ccc(Cl)cc1)N/N=C/c1ccc(Cl)cc1 | inactive
55 | Cc1cc(=O)oc2cc(N(C)C)ccc12 | inactive
56 | C[C@H](CCC(=O)O)[C@H]1CC[C@H]2[C@@H]3CC[C@@H]4C[C@H](O)CC[C@]4(C)[C@H]3CC[C@]12C | 48.4 µM (active) and 61.1 µM (active)
57 | CCc1cc(Cc2cc(CC)cc(C(C)(C)C)c2O)c(O)c(C(C)(C)C)c1 | 54.5 µM (active)
